In PubChem BioAssay (EPA / NIEHS):
Records with an inconclusive call do not appear. The source made the active and inactive calls. The calls were made as follows, unless noted: active = hit-call score of the fitted dose curve at least 0.9, where 1 is the maximum; inactive = score below 0.9.

Experiments:
[1] = read-out: Interleukin-8 (IL8), CXCL8 (gene 3576); assay: BSK_3C_IL8: BioMAP Diversity Plus: 3C Assay for Interleukin-8 (IL8) Biomarker Activity (AID 2283020); details: primary human endothelial cells (HUVEC); actives raise or lower the signal
Outline: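 Human vascular endothelial cells (umbilical vein) in the 3C system; IL-8 level detected by ELISA at 24 h post-dose, with DMSO as baseline.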

[2] = read-out: Monokine induced gamma interferon (MIG), CXCL9 (gene 4283); assay: BSK_3C_MIG: BioMAP Diversity Plus: 3C Assay for Monokine induced gamma interferon (MIG) Biomarker Activity (AID 2283021); details: primary human endothelial cells (HUVEC); actives raise or lower the signal
Outline: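 After 24 h of treatment, human umbilical vein endothelial cultures (3C system) had their MIG biomarker level determined by ELISA, with DMSO serving as negative control.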

[3] = BSK_3C_SRB: Viability Assessment in the BioMAP Diversity Plus: 3C Assay (AID 2283023); details: primary human endothelial cells (HUVEC);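 also: fitted both ways against DMSO so a hit may be signal rise or drop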
Outline: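 Primary human umbilical vein endothelial cells in the 3C system were read 24 h after compound dosing. Total protein was stained with 0.1% sulforhodamine B after 10% TCA fixation and read at 560 nm, with bidirectional fitting against DMSO as baseline.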

[4] = read-out: Matrix Metallopeptidase 1 (MMP1), MMP1 (gene 4312); assay: BSK_BE3C_MMP1: BioMAP Diversity Plus: BE3C Assay for Matrix Metallopeptidase 1 (MMP1) Biomarker Activity (AID 2283024); details: primary human bronchial epithelial cells; actives raise or lower the signal
Outline: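 Dose cells, wait 24 h, run MMP1 ELISA; cells are human bronchial epithelial primaries. Both increases and decreases relative to DMSO counted.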

[5] = BSK_3C_Vis: BioMAP Diversity Plus: 3C Assay for Morphology Visualization (AID 2283025); details: primary human endothelial cells (HUVEC);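 also: fitted both ways so gain or loss versus DMSO counts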;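 as to AC50: light microscopy image of cell morphology used as background control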
Outline: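 Endothelial cells from human umbilical vein were treated with test chemicals for 24 h and inspected by light microscopy for changes in cell conformation.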

[6] = read-out: Pselectin, SELP (gene 6403); assay: BSK_4H_Pselectin: BioMAP Diversity Plus: 4H Assay for Pselectin Biomarker Activity (AID 2283026); details: primary human endothelial cells (HUVEC); actives raise or lower the signal
Outline: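 Human vascular endothelium from umbilical vein; P-selectin measured by ELISA at 24 h post-dose, with cytotoxicity checked by sulforhodamine B total-protein staining in parallel cultures (0.1% SRB after 10% TCA fixation, read at 560 nm).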

[7] = BSK_4H_SRB: Viability Assessment in the BioMAP Diversity Plus: 4H Assay (AID 2283027); details: primary human endothelial cells (HUVEC);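 also: cells exposed to compound for 24 h before staining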;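 as to AC50: curves fitted both ways versus DMSO so AC50 may be loss or gain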
Outline: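 Absorbance at 560 nm of SRB-stained total protein served as the viability read-out in confluent primary human umbilical vein endothelium 24 h after chemical treatment. Curves were fitted bidirectionally against DMSO as negative control.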

[8] = BSK_BE3C_SRB: Viability Assessment in the BioMAP Diversity Plus: BE3C Assay (AID 2283028); details: primary human bronchial epithelial cells;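 as to AC50: fitted both ways so AC50 may mark signal gain or loss versus DMSO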
Outline: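 Human primary bronchial epithelial cells were exposed to test chemicals for 24 h. Total protein in parallel cultures was then measured by staining with 0.1% sulforhodamine B after 10% TCA fixation, with absorbance read at 560 nm. Activity was fitted bidirectionally against DMSO.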

[9] = read-out: Thrombomodulin, THBD (gene 7056); assay: BSK_3C_Thrombomodulin: BioMAP Diversity Plus: 3C Assay for Thrombomodulin Biomarker Activity (AID 2283029); details: primary human endothelial cells (HUVEC); actives raise or lower the signal
Outline: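 Thrombomodulin ELISA, human primary HUVEC, 24 h post-dose; data fitted in both directions relative to DMSO.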

[10] = read-out: Urokinase-type plasminogen activator receptor (uPAR), PLAUR (gene 5329); assay: BSK_4H_uPAR: BioMAP Diversity Plus: 4H Assay for Urokinase-type plasminogen activator receptor (uPAR) Biomarker Activity (AID 2283030); details: primary human endothelial cells (HUVEC); actives raise or lower the signal
Outline: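 Primary human umbilical vein endothelial cells were exposed to chemical for 24 h before cell-surface uPAR was quantified by ELISA. Activity was fitted bidirectionally against the DMSO negative control baseline.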

[11] = read-out: Vascular endothelial growth factor receptor 2 (Homo sapiens) (UniProt P35968); assay: BSK_4H_VEGFRII: BioMAP Diversity Plus: 4H Assay for Vascular endothelial growth factor receptor 2 (VEGFR2) Biomarker Activity (AID 2283031); details: primary human endothelial cells (HUVEC); actives raise or lower the signal;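 as to AC50: cell-surface VEGFR2 protein level quantified by ELISA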
Outline: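 Primary human umbilical vein endothelial cells in the BioMAP 4H system were dosed with test chemical, and 24 h later VEGFRII was measured by ELISA. Activity was fitted bidirectionally against DMSO as negative control and baseline.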

[12] = read-out: Human Leukocyte Antigen - DR isotype (HLADR), HLA-DRA (gene 3122); assay: BSK_BE3C_HLADR: BioMAP Diversity Plus: BE3C Assay for Human Leukocyte Antigen - DR isotype (HLADR) Biomarker Activity (AID 2283032); details: primary human bronchial epithelial cells; actives raise or lower the signal
Outline: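 Signal came from an ELISA for HLA-DR in human bronchial epithelial primary cells harvested 24 h after treatment; gain- and loss-of-signal fitting used DMSO controls as reference.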

[13] = read-out: Vascular cell adhesion molecule 1 (VCAM1), VCAM1 (gene 7412); assay: BSK_4H_VCAM1: BioMAP Diversity Plus: 4H Assay for Vascular cell adhesion molecule 1 (VCAM1) Biomarker Activity (AID 2283033); details: primary human endothelial cells (HUVEC); actives raise or lower the signal
Outline: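 Endpoint derived from bidirectional fitting against DMSO controls of VCAM-1 ELISA signal in umbilical vein endothelial cells sampled at 24 h following treatment.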

[14] = read-out: Interferon-gamma inducible Protein 10 (IP10), CXCL10 (gene 3627); assay: BSK_BE3C_IP10: BioMAP Diversity Plus: BE3C Assay for Interferon-gamma inducible Protein 10 (IP10) Biomarker Activity (AID 2283034); details: primary human bronchial epithelial cells; actives raise or lower the signal
Outline: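 Using primary human bronchial epithelial cultures, the assay captures IP-10 by ELISA one day (24 h) after exposure. Parallel SRB staining of total protein flags overt cytotoxicity. Fits run bidirectionally relative to DMSO.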

[15] = read-out: Monokine induced gamma interferon (MIG), CXCL9 (gene 4283); assay: BSK_BE3C_MIG: BioMAP Diversity Plus: BE3C Assay for Monokine induced gamma interferon (MIG) Biomarker Activity (AID 2283035); details: primary human bronchial epithelial cells; actives raise or lower the signal
Outline: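 MIG level was determined by ELISA after 24 h chemical treatment of primary human bronchial epithelial cells. Values were fitted bidirectionally with DMSO as the negative control and activity baseline.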

[16] = read-out: Transforming growth factor beta 1 (TGFb1), TGFB1 (gene 7040); assay: BSK_BE3C_TGFb1: BioMAP Diversity Plus: BE3C Assay for Transforming growth factor beta 1 (TGFb1) Biomarker Activity (AID 2283036); details: primary human bronchial epithelial cells; actives raise or lower the signal
Outline: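 In this human primary bronchial epithelial system, an ELISA quantified TGF-b1 one day after dosing. Endpoint changes in either direction were fitted relative to DMSO.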

[17] = read-out: Plasminogen activator inhibitor-1 (PAI1), SERPINE1 (gene 5054); assay: BSK_BE3C_PAI1: BioMAP Diversity Plus: BE3C Assay for Plasminogen activator inhibitor-1 (PAI1) Biomarker Activity (AID 2283037); details: primary human bronchial epithelial cells; actives raise or lower the signal
Outline: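 PAI-1 biomarker levels in treated human bronchial epithelial cells are determined by ELISA at 24 h. Both increases and decreases relative to DMSO are fitted.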

[18] = read-out: urokinase plasminogen activator (uPA), PLAU (gene 5328); assay: BSK_BE3C_uPA: BioMAP Diversity Plus: BE3C Assay for urokinase plasminogen activator (uPA) Biomarker Activity (AID 2283038); details: primary human bronchial epithelial cells; actives raise or lower the signal
Outline: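 Human primary bronchial epithelial cells were exposed to chemical for 24 h, then uPA levels were measured by ELISA. Responses were fitted bidirectionally against DMSO as negative control and baseline. Parallel SRB staining of total protein gauged overt cytotoxicity.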

[19] = read-out: Urokinase-type plasminogen activator receptor (uPAR), PLAUR (gene 5329); assay: BSK_BE3C_uPAR: BioMAP Diversity Plus: BE3C Assay for Urokinase-type plasminogen activator receptor (uPAR) Biomarker Activity (AID 2283039); details: primary human bronchial epithelial cells; actives raise or lower the signal
Outline: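 A uPAR ELISA serves as the readout, taken 24 h after treating primary human bronchial epithelial cells. Responses in either direction are fitted against DMSO, which defines baseline activity.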

[20] = biological target: human Vitamin D Receptor (VDR), VDR (gene 7421) (UniProt P11473); assay: ATG_VDR_TRANS: Attagene TRANS-FACTORIAL HepG2 Assay for human Vitamin D Receptor (VDR) (AID 2283022; active = hit-call score of the fitted dose curve at least 0.9, where 1 is the maximum)
Chain of human Vitamin D Receptor (VDR), VDR (gene 7421) (P11473 whole entry, looked up, the tested form may be a part): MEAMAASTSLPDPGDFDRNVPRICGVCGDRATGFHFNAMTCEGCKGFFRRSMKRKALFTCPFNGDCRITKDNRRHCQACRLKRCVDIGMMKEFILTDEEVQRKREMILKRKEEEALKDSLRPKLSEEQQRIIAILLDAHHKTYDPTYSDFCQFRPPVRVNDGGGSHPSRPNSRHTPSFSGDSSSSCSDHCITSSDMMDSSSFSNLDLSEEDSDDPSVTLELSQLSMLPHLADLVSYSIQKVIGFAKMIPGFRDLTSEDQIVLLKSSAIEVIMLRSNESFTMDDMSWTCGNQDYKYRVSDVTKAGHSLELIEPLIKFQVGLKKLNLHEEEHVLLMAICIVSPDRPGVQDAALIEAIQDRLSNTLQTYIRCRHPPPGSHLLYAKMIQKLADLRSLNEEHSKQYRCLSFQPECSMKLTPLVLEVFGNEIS
Outline: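 HepG2 cells were transiently transfected with multiple GAL4-UAS reporter units, so signal reflects exogenous chimeric receptor-Gal4 activity. After 24 h compound exposure, reporter mRNA was measured by RT-PCR, fluorescent labelling and capillary electrophoresis, fitted for gain of signal versus DMSO.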

Measured: AC50

COCc1nnc(-c2ccc[n+]([O-])c2)n1-c1c(Cl)c(Cl)cc2[nH]c(=O)c(=O)[nH]c12
not listed: [20]
inactive: all other assays above

CCn1nc(C)c2c1C(=O)NCC(c1ccc(O)cc1)=N2
not listed: [20]
inactive: all other assays above

CCCCOC(=O)c1ccccc1
not listed: [20]
inactive: all other assays above

NC(=O)N1c2ccccc2C=Cc2ccccc21
not listed: [14] | [20]
inactive: all other assays above

O=S1(=O)CCCO1
not listed: [20]
inactive: all other assays above

CCCCC(CC)C(=O)OCCOCCOCCOC(=O)C(CC)CCCC (stereo not given)
not listed: [20]
inactive: all other assays above

OCCOCCOCCO
not listed: [1]
inactive: all other assays above

CCN(CC)C(=S)SSC(=S)N(CC)CC
active: [1] 31.2 µM | [3] 27.8 µM | [4] 25.5 µM | [5] 39.8 µM | [6] 20 µM | [7] 31.7 µM | [8] 34.6 µM | [10] 26.4 µM | [11] 26.8 µM | [12] 8.96 µM | [13] 32.4 µM | [14] 25.5 µM | [15] 32.3 µM | [16] 17.9 µM | [17] 27.9 µM | [18] 18.7 µM | [19] 22.6 µM
inactive: [20]
